Rows were chosen to be rich in hits. Some 0.45% of all compounds tested hit in one or more screens of this group.
Menin MLL FP TR: displaces Texas Red mutant MLL peptide from human menin; O00255; Menin + Texas Red MLL mutant peptide, fluorescence polarization; Potency, µM (top dose mostly 61.6 µM), hits mostly inhibitors; actives 0.23% (n = 270,000); active means well fitted inhibition curve with a large enough effect in the polarisation, with a control signal flat, not every such curve was filed as active; inconclusive means small, poorly fitted or top-dose-only effect, or effect the other way, or a change in a side signal; inactive means no such curve, though single readings can be large or run the other way; the % refers to the polarisation
MBNL1 CUG block: inhibitors of human MBNL1 binding to CUG repeat RNA. Q9NR56. AID 2675. Potency, µM (titrated, usually from 57.5 µM), actives largely listed as inhibitors. TR-FRET MBNL1-His/biotin-(CUG)12 binding, 665/545 ratio. actives 0.036% (n = 280,000); active means well fitted inhibition curve with a large enough effect in the signal ratio, with a control signal flat, not every such curve was filed as active; inconclusive means small, poorly fitted or top-dose-only effect, or effect the other way, or a change in a side signal; inactive means no such curve, though single readings can be large or run the other way; the % refers to the signal ratio
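Ratiometric TR-FRET (665 over 545 nm, excitation 340 nm) tracks disruption of MBNL1-His/biotin-(CUG)12 complex after 60 min at room temperature, with compounds at 92 nM to 58 uM final.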
Akt phos inh: blocks phosphorylation of Akt | actives 0.32% (n = 360,000) | Neuro2A IGF-stimulated pAkt S473 HTRF, 20 min; hits give low values | AID 651550 | activity change, % for hits at 50 µM; in the data active means activity change below about -80%; inconclusive means mostly about -51% to -80%
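Single-point screen (50 µM final compound) in Neuro2A cells stimulated 20 min with 6 nM IGF at 37 deg C. After lysis, Ser473-phosphorylated Akt read by HTRF (ex 330 nm, em 615/665 nm) as the 665/615 ratio.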
ASM inhibitor: blocks human secretory acid sphingomyelinase | P17405 | placental ASM, HMU-PC fluorogenic substrate, 60 min | Potency, µM (doses to about 57.5 µM), usual class: inhibitors | actives 0.006% (n = 340,000) | AID 504937; active means well fitted inhibition curve with a large enough effect; inconclusive means small, poorly fitted or top-dose-only effect; inactive means no such curve, though single readings can be large or run the other way
Target sequence (P17405 47-631 limits assumed): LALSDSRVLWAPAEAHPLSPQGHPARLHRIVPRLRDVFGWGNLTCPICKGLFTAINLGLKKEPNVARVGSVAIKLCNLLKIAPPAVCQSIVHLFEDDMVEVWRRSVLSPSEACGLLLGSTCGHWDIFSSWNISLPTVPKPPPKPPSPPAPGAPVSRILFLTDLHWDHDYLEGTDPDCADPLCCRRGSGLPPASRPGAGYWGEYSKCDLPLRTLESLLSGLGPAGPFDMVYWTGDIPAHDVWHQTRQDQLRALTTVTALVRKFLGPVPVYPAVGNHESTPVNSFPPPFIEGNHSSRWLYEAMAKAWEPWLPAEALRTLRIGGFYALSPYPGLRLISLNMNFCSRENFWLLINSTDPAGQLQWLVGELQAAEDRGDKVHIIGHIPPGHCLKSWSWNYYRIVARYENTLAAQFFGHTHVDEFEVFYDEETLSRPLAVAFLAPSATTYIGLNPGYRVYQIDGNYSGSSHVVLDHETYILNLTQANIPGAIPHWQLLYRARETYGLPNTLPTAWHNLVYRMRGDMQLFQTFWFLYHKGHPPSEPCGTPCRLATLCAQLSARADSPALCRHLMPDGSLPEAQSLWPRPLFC
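qHTS format. ASM enzyme prepared from human placenta hydrolyses the fluorogenic substrate HMU-PC0 (9 uM final) over 60 min at 37 °C after a 10 min compound preincubation.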
MLL CXXC-DNA inh: MLL CXXC-DNA interaction inhibition | Q03164 | MLL-CXXC / FITC-HOXA9 DNA fluorescence polarization | Potency, µM (doses to about 115 µM), actives largely listed as inhibitors | actives 0.037% (n = 290,000) | AID 2662; active means well fitted inhibition curve with a large enough effect in the polarisation, with a control signal flat, not every such curve was filed as active; inconclusive means small, poorly fitted or top-dose-only effect, or effect the other way, or a change in a side signal; inactive means no such curve, though single readings can be large or run the other way; the % refers to the polarisation
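Fluorescence polarization: 7 uM MLL-CXXC (stock) preincubated 5 min with compounds, then 50 nM fluorescein-HOX-A9 DNA (stock) added; 30 min ambient. Buffer 50 mM Tris-HCl pH 7.5, 50 mM NaCl, 1 mM DTT, 0.05% BSA.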
Menin-MLL FL inh: inhibitors of human menin-MLL interaction, wild-type MLL peptide | Fluorescence polarization, fluorescein-MLL peptide displacement from menin | FP activity change, % at 61.4 µM | 290,000 tested, under 10 active; active means well fitted curve in the direction sought with a large enough effect in the polarisation, not every such curve was filed as active; inconclusive means small, poorly fitted or top-dose-only effect, or effect the other way, or a change in a side signal; inactive means no such curve, though single readings can be large or run the other way; the % refers to the polarisation
Hits are given with their value; – = inactive; ? = inconclusive; · = not tested or not shown.

SMILES	Menin MLL FP TR	MBNL1 CUG block	Akt phos inh	ASM inhibitor	MLL CXXC-DNA inh	Menin-MLL FL inh
CCCN1CCC(NC(=O)Nc2cc(Cl)ccc2OC)CC1	–	–	–	–	?	–
CC1CCCN(Cc2cnc(Cl)s2)C1 (stereo not drawn)	–	–	-108%	–	–	–
O=C(Nc1nc(-c2ccc(S(=O)(=O)N3CCCCCC3)cc2)cs1)c1cccs1	22µM	–	–	–	–	–
CC1(C)Cc2c(C#N)c(NCc3ccco3)nc(-c3ccco3)c2CO1	–	–	-89%	–	–	?
Cc1ccccc1NC(=O)c1cc(=O)c2ccccc2o1	–	?	-110%	–	–	–
CCn1ncc(C(=O)Nc2ccc(S(=O)(=O)N3CCCC3)cc2)c1C	–	–	-123%	–	–	–
O=C(Cc1ccc(Cl)cc1)Nc1ccc(NC(=O)c2ccccc2)cc1	10µM	·	–	–	–	–
Cn1c(=O)c2c(ncn2CC(=O)OCC(=O)Nc2ccc(F)cc2Cl)n(C)c1=O	·	·	–	–	·	·
Cc1ccc(S(=O)(=O)NC2CCCCCCC2)cc1	–	–	–	–	–	–
Cc1ccc(S(=O)(=O)N(Cc2cc3cc4c(cc3[nH]c2=O)OCCO4)CC2CCCO2)cc1 (stereo not drawn)	?	–	-105%	–	–	–
Cc1nc(NCc2ccco2)c(C#N)c2c1COC(C)(C)C2	–	–	–	–	–	–
COc1ccc(NC(=O)CSc2nnc(-c3cccs3)n2-c2ccccc2)cc1	?	–	-107%	–	–	–
COc1ccc(OC)c(NS(=O)(=O)c2ccc(N3CCCC3=O)cc2)c1	–	–	-115%	–	–	–
COC(=O)c1ccc2c(=O)n(Cc3ccco3)c(SCC(=O)Nc3ccc(C)c(Cl)c3)nc2c1	?	–	–	–	–	–
CCOc1ccc(Cn2c(O)cc(=O)[nH]c2=O)cc1	?	–	-117%	–	–	–
COC(=O)c1ccc(NC(=O)C2C3C=CC(C3)C2C(=O)O)cc1 (stereo not drawn)	–	–	–	–	–	–
CN(C)/C=C(\C#N)C(=O)c1cccc(Oc2ccc(Br)cc2)c1	–	–	-112%	–	–	–
CCN=C1SC(CC(=O)NC2CCCCC2)C(=O)N1CC (stereo not drawn)	–	–	–	–	–	–
O=c1c2cc(-c3ccccc3)sc2ncn1/N=C/c1ccco1	–	?	-105.9%	–	–	–
Nc1c(S(=O)(=O)O)cc(Nc2ccc(Cl)cc2)c2c1C(=O)c1ccccc1C2=O	?	·	·	·	·	–
CS(=O)(=O)N(CC(=O)N1CCCCCC1)c1ccccc1	–	–	–	–	–	–
CC(C(=O)N1CCc2ccccc21)N(C)CC(=O)Nc1ccccc1Cl (stereo not drawn)	·	·	–	–	·	·
CCN(CC)c1ccc(N=C2C(=O)Nc3ccccc32)cc1	22µM	?	–	–	–	–
COc1cc2c(cc1OC)CN(CC(=O)Nc1ccc(C#N)cc1)CC2	·	–	-107%	–	–	–
O=C(c1cc(-c2ccncc2)nc2ccc(Br)cc12)N1CCN(c2ccccn2)CC1	?	–	-114%	–	–	–
SMILES	Menin MLL FP TR	MBNL1 CUG block	Akt phos inh	ASM inhibitor	MLL CXXC-DNA inh	Menin-MLL FL inh
O=c1c2[nH]c3ccccc3c2ncn1Cc1ccncc1	–	–	-94%	–	–	–
Cc1cccc(-c2nnn(C/C(N)=N/O)n2)c1	–	–	–	–	–	–
COc1cccc(C2Nc3ccccc3C(=O)N2O)c1O (stereo not drawn)	–	–	-118%	–	–	–
CCC(CO)NCc1ccc(OC2CCCC2)cc1 (stereo not drawn)	–	–	–	–	–	–
O=C(c1cc(-c2cccs2)nc2ccccc12)N1CCN(S(=O)(=O)c2cccc(F)c2)CC1	–	–	–	–	–	–
CN(C)c1nc(N(C)C)nc(N(C#N)CCOc2ccccc2)n1	–	–	-111%	–	–	–
O=C(NC1=NCCS1)c1cc(-c2ccc(-c3ccccc3)cc2)nc2ccccc12	11µM	·	–	–	·	–
CCCCC1NC(C(=O)O)CS1 (stereo not drawn)	–	–	–	–	–	–
COc1ccc(S(=O)(=O)N(C)CC(=O)NC2CCCC2)cc1Cl	–	–	-110%	–	–	–
CC(=O)N1CCN(c2ccc(NCc3ccc(C)cc3)cc2)CC1	–	–	–	–	–	–
O=C(Nc1ccc2c(c1)oc1ccccc12)c1ccc2c(c1)OCO2	?	–	–	–	–	–
O=C(CSc1nnc(Cc2cccs2)n1-c1ccccc1)NCc1ccc2c(c1)OCO2	–	–	-84.9%	–	–	–
Cc1csc(NC(=O)CSc2nnc(NC(=O)COc3ccccc3)s2)n1	40µM	·	–	–	–	–
C=CCn1c(C(CC(C)C)CC(C)O)n[nH]c1=S (stereo not drawn)	–	–	–	–	–	–
CCN=C1SC(CC(=O)NC(N)=O)C(=O)N1CC (stereo not drawn)	–	–	-106%	–	–	–
Cc1ccccc1NC(=O)N1C2CCCC1CC(NC(=O)C1CC1)C2 (stereo not drawn)	–	–	–	–	–	–
COc1ccc(NC(=O)CSc2ncnc3c2cnn3CCc2ccccc2)cc1	?	–	-132.1%	–	–	–
CCc1ccc(NC(=O)C2CCCN(S(=O)(=O)c3cccs3)C2)cc1 (stereo not drawn)	–	–	–	–	–	–
C/C(=N\NC(=O)C1COc2ccccc2O1)c1cccs1 (stereo not drawn)	–	–	–	–	–	–
Cc1ccc(CN2C(=O)CCC2C(=O)NC(C)C)cc1 (stereo not drawn)	–	–	-118%	–	–	–
CCn1c(CSc2nnc(-c3ccncc3)n2C)nc2cc(C(=O)O)ccc21	·	–	–	–	–	–
CCc1ccc(NC(=O)C(=O)NCC2CCCO2)cc1 (stereo not drawn)	–	–	–	–	–	–
COc1nc(-c2ccc(C)cc2)ccc1-c1noc(-c2cccnc2)n1	–	–	-105%	–	–	–
CCc1nnc(NC(=O)CSc2nnc(-c3ccco3)o2)s1	–	–	–	–	–	–

Source: PubChem (National Center for Advancing Translational Sciences (NCATS))
